Only some compounds are listed: those with a hit (about 1.6% of all), similar ones and a draw of the others.
PG9 binder: binders of HIV-1 gp120 antibody PG9, primary screen, biochemical, TR-FRET | HIV-1 gp120 / PG9 antibody interaction | TR-FRET gp120-PG9 antibody binding | inhibition, % at 6.7 µM | hit rate 0.43% among 360,000 | AID 624416, 2012; in the data active = inhibition above about 8.5%
Rev-erbA mod: modulators of Rev-erb alpha DNA binding, primary screen, biochemical, FITC-DNA, fluorescence polarization, uHTS | Nuclear receptor subfamily 1 group D member 1 (Homo sapiens), P20393 | Rev-erbα–FITC-DNA binding, 90 min | activity, % at 10 µM | hit rate 0.79% among 370,000;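 active = activity above about 14%, limit read from the data; passing the limit was not always enough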;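 also: 0% = DMSO wells with 35 nM protein and 100% = DMSO wells with 750 nM protein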
V-ATPase pHluor: regulators of yeast V-ATPase proton pumping, primary screen, pHLuorin cytosolic pH fluorescence; response, % at 10 µM; AID 504577, 2011; hit rate 0.37% among 350,000; S. cerevisiae; in the data active = response mostly above about 7.3%, no sharp cut-off; inactive = mostly below about 5.4%; also: actives read high
GC-A act: GC-A stimulated cGMP production enhancers – HEK293 GC-A cells, cGMP TR-FRET, EC30 ANP, primary screen | hit rate 0.14% among 370,000 | 0% at EC30 ANP, 100% saturating ANP | activation, % at 10 µM | AID 1671463, 2021 | Atrial natriuretic peptide receptor 1 (Homo sapiens), P16066; in the data active = activation above about 40%
GC-B act: human GC-B receptor activators, primary screen, HEK293 GC-B cells, cGMP TR-FRET, EC30 CNP. activation, % at 10 µM. 0% at EC30 CNP, 100% saturating CNP. hit rate 0.11% among 370,000;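 active = activation at 10 µM reaching about 35% in either raw or pattern-adjusted values, limit read from the data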
Target sequence (P20594 whole entry, looked up): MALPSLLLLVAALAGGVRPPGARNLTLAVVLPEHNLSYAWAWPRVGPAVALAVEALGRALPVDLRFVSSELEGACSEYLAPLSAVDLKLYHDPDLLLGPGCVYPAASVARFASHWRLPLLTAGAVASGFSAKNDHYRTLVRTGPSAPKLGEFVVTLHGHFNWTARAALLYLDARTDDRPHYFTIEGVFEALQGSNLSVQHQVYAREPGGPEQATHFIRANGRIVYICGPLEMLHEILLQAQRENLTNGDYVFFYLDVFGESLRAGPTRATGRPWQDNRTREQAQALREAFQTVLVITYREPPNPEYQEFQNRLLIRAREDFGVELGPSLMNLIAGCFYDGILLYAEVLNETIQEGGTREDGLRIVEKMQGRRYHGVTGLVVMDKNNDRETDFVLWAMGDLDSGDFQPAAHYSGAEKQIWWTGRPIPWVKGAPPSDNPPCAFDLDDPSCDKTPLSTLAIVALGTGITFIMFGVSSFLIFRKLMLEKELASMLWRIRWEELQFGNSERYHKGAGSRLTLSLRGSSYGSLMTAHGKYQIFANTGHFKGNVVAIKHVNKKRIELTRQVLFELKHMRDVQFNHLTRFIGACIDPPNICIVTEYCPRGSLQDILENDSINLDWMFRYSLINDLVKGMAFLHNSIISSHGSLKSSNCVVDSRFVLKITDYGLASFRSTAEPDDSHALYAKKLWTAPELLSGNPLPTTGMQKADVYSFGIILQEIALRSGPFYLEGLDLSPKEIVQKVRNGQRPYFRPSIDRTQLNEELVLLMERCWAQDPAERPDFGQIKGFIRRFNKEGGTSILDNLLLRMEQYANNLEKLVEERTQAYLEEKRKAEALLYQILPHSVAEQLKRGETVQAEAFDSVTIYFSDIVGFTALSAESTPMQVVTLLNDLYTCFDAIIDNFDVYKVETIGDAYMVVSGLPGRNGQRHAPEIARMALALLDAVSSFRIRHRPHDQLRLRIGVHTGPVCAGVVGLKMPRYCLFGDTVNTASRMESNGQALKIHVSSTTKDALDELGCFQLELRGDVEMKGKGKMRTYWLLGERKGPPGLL
Rev-erbA confirm: modulators of Rev-erb alpha DNA binding, confirmation, biochemical, FITC-DNA, fluorescence polarization, single point; shares compounds with Rev-erbA mod; 90 min; activation, % at 25 µM; hit rate 61% among 3,000;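 active = activation at or above a set limit, or at least 3 SD above the negative control mean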;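 also: 0% = 35 nM protein with DMSO and 100% = 750 nM protein high control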
RORg counter: modulation of RORgamma DNA binding, dose response, counter-screen for Rev-erb alpha modulator project, biochemical, fluorescence polarization, FITC-DNA | shares compounds with Rev-erbA mod | purified RORgamma protein-FITC-DNA binding | AID 1259320, 2017 | hit rate 8% among 910 | IC50, µM;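 active = Compounds whose fitted half-maximal concentration for disrupting protein-DNA binding is below 10 micromolar; the record names Rev-erb in its text, so the target is in doubt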
Starred values were filed as active, the others as inactive; i = inactive; / = not tested or not shown.

SMILES	PG9 binder	Rev-erbA mod	V-ATPase pHluor	GC-A act	GC-B act	Rev-erbA confirm	others
Cc1ccc(-c2nc(NC(=O)c3ccc(S(=O)(=O)N(CCC#N)CCC#N)cc3)sc2-c2ccccc2)cc1	-2.0	25.6*	-3.0	-4.2	5.7	17.9*
COc1ccc(C)cc1NC(=O)c1cnc2scc(C)n2c1=O	1.4	26.7*	-8.2	8.6	1.7	8.5
O=C(CCCl)NC1CCCCN(Cc2ccc(OC(F)(F)F)cc2)C1=O (stereo unspecified)	/	-5.7	/	2.3	5.9	/
O=C(CCS(=O)(=O)c1ccccc1)N(CCCN1CCOCC1)c1nc2ccccc2s1	0.8	11.2	4.7	-11.6	-8.8	/
CC(C)c1ccc(-c2c(C#N)c(N)nc3c2CCCCC3)cc1	2.0	2.2	-0.2	1.7	0.6	/
Cc1ccc(/C=C/c2ccc(N(C)C)cc2)[n+](C)c1	-19.5	37.2*	1.0	-29.4	-23.8	50.1*	RORg counter=i
COc1ccc2oc(C(=O)Nc3nc4ccc(S(C)(=O)=O)cc4s3)c(C)c2c1	-1.1	30.8*	8.1	-0.3	5.7	0.3
C#CCNC(=O)C[C@H]1C[C@@]2(C(=O)OC)C(=C[C@H](COCc3ccccc3)O[C@@H]2C)N(Cc2ccccc2)C1=O	/	-3.1	/	2.2	-8.6	/
Cc1ccc(S(=O)(=O)c2nnn3c2nc(Nc2cccc(C)c2)c2ccccc23)cc1	-0.1	28.5*	0.0	49.1*	50.0*	14.1
CCCNC(=O)c1cc(-c2ccccc2)c(N2CCCCC2)s1	2.6	93.4*	2.8	-5.5	8.7	27.3*
COC(=O)c1ccccc1NC(=O)COC(=O)c1ccccc1N=Nc1ccc(N(C)C)cc1	-2.5	26.1*	-0.4	0.8	-3.8	29.3*
COC(=O)[C@]12C[C@H](CC(=O)NCc3ccc(C)o3)C(=O)N(Cc3cccc4ccccc34)C1=C[C@H](C(C)C)O[C@@H]2C1CC1	/	6.1	/	-8.8	-3.9	/
COC(=O)[C@H]1C[C@@]2(C)c3ccccc3N(S(=O)(=O)c3ccccc3)[C@H]2N1C(=O)CNC1CCCCC1	/	-1.1	/	1.2	-2.6	/
CC[n+]1ccccc1/C=C/c1ccc(N(C)C)cc1	-15.5	16.1	3.2	-37.5	-17.2	/
COc1cc(OC)cc(C(=O)N(Cc2ccco2)c2c(N)n(Cc3ccccc3)c(=O)[nH]c2=O)c1	-1.6	17.5*	2.3	-4.0	-3.5	-4.1
CC(C)C[C@H]1COc2cc(NCc3ccc(Cl)c(Cl)c3)ccc2S(=O)(=O)N1	5.8	16.9*	/	-4.9	1.4	6.3
CCCCCCCCNS(=O)(=O)CC1NCc2cc(F)ccc21 (stereo unspecified)	/	-0.9	/	2.6	5.8	/
COC(=O)C1CN(Cc2ccc(Cl)cc2)CCS(=O)(=O)N1Cc1cn(Cc2ccc(Cl)cc2)nn1 (stereo unspecified)	/	0.8	/	-13.9	-8.0	/
COc1cc(NC(=O)c2cc3ccccc3o2)c(OC)cc1Br	0.9	20.5	1.3	-2.4	-3.6	/
O=C(c1ccncc1)N(Cc1ccco1)Cc1cc2ccccc2[nH]c1=O	-1.8	4.3	-0.7	0.0	3.2	/
Cc1ccc2c(COC(=O)c3n[nH]c4ccccc34)cc(=O)oc2c1	6.1	17.1*	1.8	-5.3	-3.3	14.6
O=C(CNC(=O)c1sc2ccccc2c1Cl)NCc1ccccc1	-8.7	22.1*	3.6	-1.9	-2.7	11.3
CN(C)[C@@H]1CCN(c2cccc3c2S(=O)(=O)N2CC[C@@H](C2)O3)C1	/	-2.4	/	0.7	2.0	/
COC(=O)[C@H](Cc1ccccc1)N(Cc1cn(Cc2ccccc2)nn1)S(=O)(=O)c1ccccc1Br	/	1.7	/	-5.9	-5.5	/
CCC(=O)c1cn(CC(=O)Nc2ccccc2)c2ccccc12	-0.9	5.7	0.0	1.0	0.3	/
SMILES	PG9 binder	Rev-erbA mod	V-ATPase pHluor	GC-A act	GC-B act	Rev-erbA confirm	others
CCN(CC)S(=O)(=O)c1ccc(C(=O)OCCN2C(=O)c3cccc4c(N5CCOCC5)ccc(c34)C2=O)cc1	1.1	278.0*	-22.2	6.6	10.4	217.2*	RORg counter=>40
Cc1nn(-c2ccccc2)c(N2CCCC2)c1/C=C1\N=C(c2ccc(F)cc2)OC1=O	0.9	-4.8	-0.6	-26.4	-9.8	/
O=C(COc1ccc2ccccc2c1)NNC(=O)Cc1ccccc1	-28.5	35.3*	-0.6	-12.9	-5.3	28.8*
COCCCN1C(=O)[C@H](CC(=O)NCc2ccccc2)[C@]2(C(=O)OC)CCCCC=C12	/	0.3	/	3.9	0.7	/
COc1ccc(-n2c(SCC(=O)N3CCCCC3C)nnc2-c2ccncc2)cc1 (stereo unspecified)	/	1.9	/	3.2	9.0	/
CCOC(=O)c1sc(NC(=O)CCc2ccc(OC)cc2)nc1C	-1.4	26.8*	-0.7	15.4	-3.6	13.3
COC(=O)c1ccc2nc(-c3ccc(F)cc3)c(Cc3ccccc3)n2c1	-0.3	2.5	/	23.2	24.9	/
O=C(Nc1ccc2c(c1)C(=O)NC2=O)c1ccc2ncsc2c1	1.7	56.8*	-1.6	7.9	-0.1	53.5*	RORg counter=6.01*
Cc1ccc2c(c1)C1CS(=O)(=O)N(CCc3ccccc3)C(=O)N1C2 (stereo unspecified)	/	-2.9	/	-1.2	-5.4	/
COc1ccc(CCNC(=O)CSc2ncc(C(=O)Nc3ccccc3)c(=O)n2C)cc1	-1.1	12.3	3.4	-0.9	-2.9	/
O=C(Nc1ccccn1)c1c(O)c2cccc3c2n(c1=O)CCC3	0.7	32.4*	-4.7	2.7	-5.3	7.0
COc1cccc2cc(-c3cn4ccc(C)cc4n3)c(=O)oc12	-0.8	0.3	-3.1	2.0	-2.9	/
O=C(NC1CCCCC1)c1ccc2c(c1)OCO2	-0.4	0.2	-4.0	-3.6	5.5	/
CCCC[C@H]1C2CC(OC(=O)Nc3ccc(C)cc3)C(C2)[C@H]2CCCCN21 (stereo partly specified)	/	3.5	/	1.4	3.5	/
CCOc1cccc2sc(=NC(=O)c3ccc(S(=O)(=O)N4CCOCC4)cc3)n(C)c12	-2.1	30.2*	-3.4	3.2	2.9	-3.7
CCn1c2ccccc2c2cc(NC(=O)COC(=O)c3cc(F)cc(F)c3)ccc21	/	2.7	/	-4.1	1.3	/
CCN(CC)c1ccc(/C=c2\sc3nnc(-c4ccccc4Cl)n3c2=O)cc1	-1.5	18.9*	2.1	10.6	0.5	13.6
CCN1C(=O)/C(=C\N2CCN(c3ccc(F)cc3)CC2)SC1=S	3.5	212.7*	2.8	-31.2	-16.3	250.9*	RORg counter=i

Bioassay records: PubChem, several laboratories
